# Measured values reported in PubChem BioAssay (NCATS).
# Records with an inconclusive call do not appear. Entries that show only a call come without a potency. The source made the active and inactive calls. Calls follow the shape of the dose curve; as a rule, active = well fitted inhibition curve with a large enough effect; inconclusive = small, poorly fitted or top-dose-only effect; inactive = no such curve, though single readings can be large or run the other way.
# Target: Protein phosphatase 1D (Homo sapiens) (UniProt O15297)
# Test: RapidFire Mass Spectrometry qHTS Assay for Modulators of WT P53-Induced Phosphatase 1 (WIP1) (AID 1347424)
# Conditions: WIP1 dephosphorylation of phosphopeptide, RapidFire MS; series mostly up to 63 µM
# Source text: Assay Provider (PI): Nathan Coussens Ph. D.
# National Center for Advancing Translational Sciences (NCATS), Rockville, MD
# National Institute of Health (NIH), Bethesda, Maryland
# WT P53-Induced Phosphatase 1 (WIP1) is a member of the magnesium-dependent serine/threonine protein phosphatase (PPM) family and is induced by P53 in response to DNA damage. In several human cancers, the WIP1 protein is overexpressed, which is generally associated with a worse prognosis. Although WIP1 is an attractive therapeutic target, no potent, selective, and bioactive small-molecule modulator with favorable pharmacokinetics has been reported. Phosphatase enzymes are among the most challenging targets for small molecules because of the difficulty of achieving both modulator selectivity and bioavailability. Another major obstacle has been the availability of robust and physiologically relevant phosphatase assays that are suitable for high-throughput screening.
# Here, we describe two orthogonal biochemical WIP1 activity assays that utilize phosphopeptides from native WIP1 substrates. We optimized a RapidFire MS assay to quantify the enzymatically dephosphorylated peptide reaction product in a 384-well format. Additionally, a redshifted Rhodamine-PBP fluorescence assay was optimized in a 1,536-well format to enable real-time WIP1 activity measurements through the detection of the orthogonal reaction product, Pi. We validated these two optimized assays by quantitative high-throughput screening against the National Center for Advancing Translational Sciences (NCATS) Pharmaceutical Collection and used secondary assays to confirm and evaluate inhibitors identified in the primary screen.
# SEQUENCE No. (e.g., 1, 2, 3, etc.); […] (e.g., Cells, Incubation, Reagent, etc.); VALUE; DESCRIPTION
# 1; Reagent; 50 uL; dispensed assay buffer: 0.1% formic acid in water (10 uL : 40 uL) solution in column 1
# 3; Library Compounds; 63 nL; library compounds in DMSO, columns 3-24
# 4; Control Compounds; 63 nL; DMSO in wells I-P, columns 1-2, GSK830371 (10 uM, final) in wells A-H, column 2
# 5; Time; 1 hr; incubation
# 6; Substrate; 2 uL; VEPPL-pS-QETFS (10 uM) in assay buffer, column 2-24
# 7; Time; 5 min; incubation
# 8; Reagent; 2 uL; 0.5% formic acid in water, columns 2-24
# 9; Reagent; 38 uL; VEPPL-S-QETF*S in 0.1% formic acid, columns 2-24
# 10; Detection; mass spec; RapidFire mass spectrometry
# NOTES (numbers refer to sequence above)
# 1, 2, 6; dispensed reagent in White Nunc 384-well PP microplates (264573); assay buffer: 50 mM Tris-HCl pH 7.5, 30 mM MgCl2, 1 mM TCEP, 0.1 mM EGTA, 75 ug/mL BSA.
# 2, 6, 8, 9; Dispensed with BioRaptr (Beckman Coulter)
# 2, 6, 9; Final concentrations: 10 nM WIP1; 2 uM VEPPL-pS-QETFS; 1 uM VEFFL-S-QETF*S
# 3 & 4; Kalypsys Pintool transfer (Wako USA), Tip wash sequence: water, DMSO, methanol, 20 sec vacuum dry.
# 5 & 7; incubation at room temperature
# 10; RapidFire mass spectrometry read using the Agilent RapidFire 360 (Clausse, 2019)
# Clausse V, et al. Physiologically relevant orthogonal assay for the discovery of small-molecule modulators of WIP1 […] in high-throughput screens. J Biol Chem. 2019, 294(46): 17654-17668. doi:10.1074/jbc.RA119.010201
# Potency is read from the fitted curve at half-maximal effect.
# Sequence of Protein phosphatase 1D (Homo sapiens) (O15297 whole entry, looked up): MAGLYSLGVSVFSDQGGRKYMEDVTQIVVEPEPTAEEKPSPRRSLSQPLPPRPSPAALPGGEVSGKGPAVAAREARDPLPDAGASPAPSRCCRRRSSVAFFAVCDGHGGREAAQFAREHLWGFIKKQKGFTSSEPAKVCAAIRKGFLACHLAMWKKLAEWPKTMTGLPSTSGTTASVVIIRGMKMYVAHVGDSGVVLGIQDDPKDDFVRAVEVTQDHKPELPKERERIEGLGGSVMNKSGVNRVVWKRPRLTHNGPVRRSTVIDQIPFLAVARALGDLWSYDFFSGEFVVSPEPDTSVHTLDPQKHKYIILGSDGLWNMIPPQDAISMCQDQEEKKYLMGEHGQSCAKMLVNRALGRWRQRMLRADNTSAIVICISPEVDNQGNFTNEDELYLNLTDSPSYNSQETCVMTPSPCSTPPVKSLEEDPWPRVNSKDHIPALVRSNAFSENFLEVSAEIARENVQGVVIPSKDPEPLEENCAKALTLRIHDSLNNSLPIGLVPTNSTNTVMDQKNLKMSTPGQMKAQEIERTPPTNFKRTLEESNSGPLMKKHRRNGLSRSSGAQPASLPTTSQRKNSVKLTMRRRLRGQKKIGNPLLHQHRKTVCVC
row,SMILES,Potency
1,CCCCCOc1ccc(C2SC(=O)NC2=O)cc1OCC (stereo not given),2.51 µM (active)
2,Nc1ccc(O)cc1,inactive
3,c1ccc(C(O[C@H]2CCCN(CCc3ccc4c(c3)OCO4)C2)c2ccccc2)cc1,inactive
4,CCCCCCOC(=O)NC(=N)c1ccc(NCc2nc3cc(C(=O)N(CCC(=O)OCC)c4ccccn4)ccc3n2C)cc1,inactive
5,CCOC(=O)c1ccc(OCCN2C[C@H](O)[C@@H](O)[C@H](O)[C@H]2CO)cc1,inactive
6,COc1ccccc1OCC1CNC(=O)O1 (stereo not given),inactive
7,CCCC(=O)O[C@]1(C(=O)CC)CC[C@H]2[C@@H]3CCC4=CC(=O)CC[C@]4(C)[C@H]3[C@@H](O)C[C@@]21C,inactive
8,Cn1cc(S(C)=O)c(=O)c2ccc(F)cc21 (stereo not given),inactive
9,Nc1cc(C(F)(F)F)ccc1S,inactive
10,CCCN(CCC)C(=O)C(CCC(=O)OCCCN1CCN(CCOC(=O)Cc2c(C)n(C(=O)c3ccc(Cl)cc3)c3ccc(OC)cc23)CC1)NC(=O)c1ccccc1 (stereo not given),inactive
11,C/C(=C1\CCOC(=O)S1)N(C=O)Cc1cnc(C)nc1N,inactive
12,CC(C)NC(=O)c1ccc(C=O)cc1,inactive
13,CCCC(=O)O[C@]1(C(=O)CCl)[C@@H](C)C[C@H]2[C@@H]3CCC4=CC(=O)C=C[C@]4(C)[C@@]3(F)C(=O)C[C@@]21C,inactive
14,CCCC(=O)Nc1ccc(O)c(C(C)=O)c1,inactive
15,CCCCCOc1ccccc1/C(=C\SC)n1ccnc1,inactive
16,O=C(OCCN1CCOCC1)c1cccnc1Nc1cccc(C(F)(F)F)c1,inactive
17,COCCOCC(OC)OC,inactive
18,N[C@@H](Cc1cc(I)c(O)c(I)c1)C(=O)O,20 µM (active)
19,C=CCOc1cc(Cl)ccc1C(=O)NCCN(CC)CC,inactive
20,COc1cc2nc(Cl)nc(N)c2cc1OC,inactive

row,SMILES,Potency
1,Cc1ccc(-c2ccccc2C#N)cc1,inactive
2,CCOC(=O)C(O)c1ccccc1 (stereo not given),inactive
3,C[N+](C)(CCOc1ccccc1)Cc1cccs1,inactive
4,Cc1ccc(CCn2c3c(c4cc(Cl)ccc42)CN(C)CC3)cn1,inactive
5,Cc1ccc2c(Cl)cc(Cl)c(O)c2n1,inactive
6,CC(C)(Oc1ccc(Cl)cc1)C(=O)OCCCOC(=O)C(C)(C)Oc1ccc(Cl)cc1,inactive
7,CCCOc1ccc2c(c1)CC[C@@H]1[C@@H]2CC[C@]2(C)C(OC)CC[C@@H]12 (stereo not given in full),inactive
8,O=C(C1CCCCC1)N1CC(=O)N2CCCc3ccccc3C2C1 (stereo not given),inactive
9,Nc1ccc([N+](=O)[O-])c(C(F)(F)F)c1,inactive
10,CN(C)CCCOC1(Cc2ccccc2)CCCCCC1,inactive
11,O=C(Nc1ccc(Cl)cc1)Nc1ccc(Cl)c(C(F)(F)F)c1,12.6 µM (active)
12,CCOC(=O)C(=O)CCCCCCl,inactive
13,CC(=O)O[C@@H]1CC2C3CCc4cc(OC(=O)c5ccccc5)ccc4C3CCC2(C)[C@H]1OC(C)=O (stereo not given in full),inactive
14,Cc1cc(=O)oc2cc(O[C@@H]3SC[C@@H](O)[C@H](O)[C@H]3O)ccc12,inactive
15,Cc1ccc(O)cc1,inactive
16,NCC(=O)O,inactive
17,O=C1NC(c2ccccc2)(c2ccccc2)C(=O)N1COP(=O)(O)O,inactive
18,CCN(CC)C(=O)C1CN2CCc3cc(OC)c(OC)cc3C2CC1OC(C)=O (stereo not given),inactive
19,Cc1sccc1Br,inactive
20,C/C(=N/NC(=O)c1ccncc1)C(=O)O,inactive
